The text below walks through data of ChEMBL document CHEMBL4513216, “Probing the Open Global Health Chemical Diversity Library for Multistage-Active Starting Points for Next-Generation Antimalarials” (ACS Infect Dis, 2020).

Among all 69,000 compounds or so, about 8,600 (12%) showed an effect of 50% or more. The entries come from a sample that favours strong results as a whole.

The assay has as its system Plasmodium berghei. The experiment in a line: Screen against P. berghei liver stage (PbLuc), transformed with Luciferase, at 10uM. Particulars: tested at 10 uM. The format is functional, HepG2.
In the case of `CCCc1cc(N2CCC(NCCc3ccc(O)cc3)CC2)nc(C)n1`, the INHIBITION is 30.3%.
Then `CN1CCN(C(=O)CCc2ccccc2)Cc2cccnc21`, with -54.5%; and `O=C1CC2(CNCCN(C(=O)Nc3ccccc3)C2)CN1` (centres undefined), with 16.1%; and `CC(=O)N[C@@H]1CN(C(=O)Cc2coc3cc(C)ccc23)C[C@H]1O`, with -5.8%.
For the compound `O=C(c1n[nH]c2c1CN(C1CCOC1)CC2)N1CCOCC1` (centres undefined), the INHIBITION is reported as 9.97%.
On to `CC(C)n1nnnc1-c1ccc(NC(=O)C(C)(C)C#N)cc1F`, for which the INHIBITION was found to be 6.09%.
In the case of `CCNc1ncc(C)c(-c2cnn(C)c2)n1` it was 27.6%; in that of `CN(C(=O)Nc1ccncc1)C1CCN(c2ccccc2)C1=O` (centres undefined), 41.3%.
In the case of `c1cnn(CC2CCCN2Cc2cn3ccsc3n2)c1` (centres undefined) it was 28%; in that of `COc1nn(C)c2c1CCCN(S(=O)(=O)c1cccc(F)c1)C2`, -31.3%; in that of `O=C([C@H]1COC[C@H]2CN(C3CCCC3)C[C@H]21)N1CCCCO1`, 5.65%.
In the case of `CNC(=O)[C@H]1C[C@H]2CN(C(=O)NC(C)C)C[C@@H]1O2` it was 57.5%.
Take `Cc1nc(C)c(-c2ccn(CC(=O)Nc3cnn(C)n3)n2)s1`: the INHIBITION came to 82.4%.
Take `CC(C)COc1cncc(N2CCCC(CC(N)=O)C2)n1` (centres undefined): the INHIBITION turned out to be 4.82%.
As for `O=C(c1cccc(NCCOc2ccc(F)cc2)c1)N1CCOCC1`, the INHIBITION is on record as 10.6%.
Take `CCc1nnc2n1CCN(C(=O)CN(C)C1CC1)C2`: the INHIBITION is on record as 51.1%.
Then `c1cnc(N2CCC3(CCN(CC4CCOC4)CC3)C2)nc1` (centres undefined), with -10.2%; and `CCOc1ccc(NC(=O)N(CCN(C)C)C(C)c2ccncc2)cc1` (centres undefined), with 14.3%.
Then `Cc1ccoc1C(=O)NCC(c1ccccc1Cl)N1CCOCC1` (centres undefined), with 30.5%; and `O=C(O)c1ccccc1-c1ccc(CNC(=O)C2CCOCC2)cc1`, with 56.6%; and `COc1ccc(C[C@H]2CN(C(=O)c3cc(C)no3)CC[C@H]2OC)cc1`, with -22.1%.
Then `Cc1noc(C)c1CN1CCc2ncnc(-c3ccccc3)c2CC1`, with 53%.
For the compound `COc1cc(Cl)ccc1CNC(=O)N(C)C(C)CS(C)(=O)=O` (centres undefined), the INHIBITION stood at 61%.
Then `CC[C@H](C)Nc1ncc(-c2cccc(NC(=O)CNC)c2)cn1`, with -21.1%; and `O=C(NCc1ccco1)[C@H]1COC[C@H]2CN(Cc3ccoc3)C[C@H]21`, with 25.2%.
In the case of `CN(C)c1nccc(C2CCCN(C(=O)CO)C2)n1` (centres undefined) it was 23.2%.
Consider `NCc1ccnc(Oc2ccccc2)c1`, for which the INHIBITION is recorded as -18.5%.
Then `Cn1c2ccccc2c2ncn(CCCN3CCOCC3)c(=O)c21`, with 29.1%; and `CC(NC(=O)N(C)C1CC1)c1ccc(Oc2cccnc2)c(F)c1` (centres undefined), with 37.4%; and `CN(C)C(=O)CN1C[C@H]2CC[C@@H](C1)N(Cc1ccccc1C#N)C2`, with 41.5%.
In the case of `Cn1ccnc1C(=O)N[C@@H]1CN(Cc2ccoc2)[C@@H]2CCCO[C@@H]21` it was 29.4%; in that of `Cc1cnc(CC2COCCN(Cc3nccn3C)C2)cn1` (centres undefined), 44.1%.
For the compound `CC(O)CN1CCN(C(=O)c2cc3ccccc3[nH]c2=O)CC1` (centres undefined), the INHIBITION is recorded as 16.6%.
For the compound `O=C1CCC(=O)N1CCn1nnc(-c2cccc(Cl)c2)n1`, the INHIBITION is recorded as -5.57%.
Consider `Cc1cnn(Cc2ccc(NC(=O)N3CCCCC3CO)cc2)c1` (centres undefined), for which the INHIBITION stood at -0.378%.
For `O=c1[nH]c(N2CCN(C3CC3)CC2)nc2c1cnn2-c1ccccc1`, the INHIBITION came to 24.7%.
Then `Cc1cc(CC(C)Nc2nc(C3CCCC3)nc3c2cnn3C)[nH]n1` (centres undefined), with 45.1%; and `CCN(C)S(=O)(=O)N1CCC(C(O)c2ccc(Cl)cc2)CC1` (centres undefined), with 50.1%; and `Cn1cc(NC(=O)c2cccc3cccnc23)ccc1=O`, with -10.8%.
Turning to `COc1ccc(NC(=O)NCC(O)c2ccccc2F)c(OC)c1` (centres undefined), the INHIBITION was 3.15%.
In the case of `Cc1cc(C)n(CC2CCCN2C(=O)c2ccc3[nH]c(=O)[nH]c3c2)n1` (centres undefined) it was 16.3%.
Then `CCC(C(=O)N(C)Cc1cc(C2CC2)[nH]n1)n1cccn1` (centres undefined), with -33.5%; and `CS(=O)(=O)N1CCN(c2ccc(Nc3ccccn3)nn2)CC1`, with 21.5%; and `CC1CN(Cc2cccc(CN)c2)CCO1` (centres undefined), with 59.1%.
Then `Cc1cnn(CCNc2ncnc3c2CCN(CC2CCOC2)CC3)c1` (centres undefined), with 60%.
As for `Cc1ccccc1-c1cc(NC(=O)Cn2ccccc2=O)n(C)n1`, the INHIBITION was determined as -3.94%.
In the case of `COCCN1CCO[C@H]2CCN(C(=O)c3ccnnc3)CC[C@@H]21` it was 55.6%.
In the case of `Cc1noc(CC2CCN(C(=O)C(c3ccccc3C)N(C)C)CC2)n1` (centres undefined) it was -21.1%.
For `CN(C)C(=O)CN1C[C@H]2CC[C@@H](C1)N(C(=O)CCn1cncn1)C2`, the INHIBITION came to 56.8%.
Then `O=C1CC(NS(=O)(=O)c2ccc(Cl)cc2)CN1` (centres undefined), with 45.5%; and `CC(=O)NCC(=O)N1CCc2nc(-c3ccccc3)nc(C)c2CC1`, with 37.9%.
`N#Cc1cc(Cn2cnc(C3CCC3)cc2=O)ccc1F`: the INHIBITION was found to be 74.3%.
In the case of `COc1ncccc1CNC(=O)NC1CCOc2ccccc21` (centres undefined) it was 29.6%; in that of `CC(=O)N1CCCN(CC(C)(O)c2cccc(C(F)(F)F)c2)CC1` (centres undefined), 64.5%.
In the case of `CN(CCN1CCOCC1)C(=O)CCc1cccc(Cl)c1` it was -3.16%.
Then `Cc1ccc(NC2CCN(C(=O)COC3CCCC3)CC2)nn1`, with -28.4%; and `CC1c2ncc(Cn3cccn3)n2CCN1Cc1ccc(F)cc1` (centres undefined), with 54.8%.
Consider `CN(C)C(=O)COC[C@]12COC[C@H]1CN(Cc1ccco1)C2`, for which the INHIBITION was -3.33%.
Regarding `Cc1c(C(=O)N(C)c2ccccc2)cccc1N(C)S(C)(=O)=O`, the INHIBITION is listed as 22.07%.
In the case of `COCCN1CCc2ncnc(OC(C)C)c2CC1` it was 37.5%; in that of `CNC(=O)c1ccc(C(=O)N2CCC(Nc3cccnn3)CC2)cn1`, -0.219%.
In the case of `c1nc(N2CCOC(Cn3cncn3)C2)c2cc[nH]c2n1` (centres undefined) it was 33.8%; in that of `CC(C)(C)C(=O)NCCc1cc(N2CCOCC2)nc(NC2CC2)n1`, 30.15%.
In the case of `c1csc(CN2CCCn3cnc(COCC4CC4)c3C2)c1` it was -1.55%; in that of `Cc1nc(C2(O)CCCNCC2)sc1CCOc1ccc(F)cc1` (centres undefined), 47.2%; in that of `CCOc1nnc(CN2CCC(c3cc4ccccc4[nH]3)CC2)s1`, -14.2%.
Regarding `O=C(C1CCOCC1)N1CCO[C@H]2[C@@H](OCC3CC3)CC[C@@H]21`, the INHIBITION stood at -19.8%.
With `O=C(Nc1ccccc1)[C@H]1C[C@H]2CN(S(=O)(=O)c3ccccc3)C[C@@H]1O2`, the INHIBITION came out at 5.96%.
Then `CCN(CC)S(=O)(=O)N1CCCC(c2cccc(C(=O)O)c2)C1` (centres undefined), with -31.5%.
Take `CNC(=O)C1CCN(c2nccc(CCC(F)(F)F)n2)C1` (centres undefined): the INHIBITION stood at 50.1%.
`O=S(=O)(CCC1CCCO1)NCc1ncc(-c2ccccc2)o1` (centres undefined): the INHIBITION was 20%.
Then `COCCC(=O)N1CCCC2(CCCN2Cc2ccccc2F)C1` (centres undefined), with 19.5%; and `CCn1cc(CN2CCCN(C(=O)c3ccc(C#N)cc3)CC2)cn1`, with 25.6%.
Then `NC(=O)CN1CCC(Nc2ccnc3ccc(Cl)cc23)CC1`, with 15.1%.
Then `O=C(CC1CC1)NC[C@]12COC[C@H]1CN(c1ncccn1)C2`, with 88%; and `Cc1cc(CN2CCCC2c2noc(C(C)C)n2)on1` (centres undefined), with 47%.
As to `CC(C)CN(CC(O)c1ccc(F)cc1)C(=O)c1csnn1` (centres undefined), the INHIBITION is -3.48%.
In the case of `CC(Cn1ccnc1)NC(=O)NCc1ccccn1` (centres undefined) it was 15.34%.
Then `CC(O)CN1CCC(CN(C)CC(=O)NC2CCOCC2)CC1` (centres undefined), with -8.31%; and `Cc1ncoc1C(=O)N1CCn2c(COc3cccnc3)cnc2C1C` (centres undefined), with 5.67%; and `CCOc1cc(CNC(C)c2sccc2C)ccn1` (centres undefined), with 66.9%.
Turning to `COCCCN1C(=O)c2ccc(C(=O)NCCc3c[nH]cn3)cc2C1=O`, the INHIBITION is on record as 34.3%.
In the case of `O=S(=O)(NCCn1ccc(-c2ccccn2)n1)C1CCCCC1`, the INHIBITION turned out to be 40%.
`CN(Cc1ccsc1)C(=O)CN1CCCCC1Cn1cccn1` (centres undefined): the INHIBITION was found to be -96.9%.
Take `CSc1nc2ccsc2c(=O)n1CC(=O)NC1CCCCC1`: the INHIBITION came to 26.6%.
As for `CCn1cnnc1CNC(=O)N1CCC(CN2CCOCC2)CC1`, the INHIBITION is on record as -11.4%.
Take `CC1(C)[C@@H]2CC=C(CN3CCCn4nc(CCC(=O)O)cc4C3)[C@H]1C2`: the INHIBITION stood at 59.1%.
Then `COc1ccc(-c2noc(CN3CCc4cncnc4C3)n2)cc1`, with 40.3%.
In the case of `Cc1noc(C)c1CN1CCOCC12CCN(c1nccs1)CC2` it was 67.5%; in that of `COC(=O)CCCC(=O)N1CCC(CO)(CCc2ccccc2)CC1`, 30.7%.
Consider `Cn1ncc2c1CN(Cc1ccc(F)cc1)CC2COCC1CC1` (centres undefined), for which the INHIBITION was determined as 8.67%.
Then `CC(=O)c1cnc(N(C)Cc2cnc3ccccc3n2)nc1C`, with 62.7%.
Then `CC(C)c1nc(CN(C)C(=O)[C@H](N)Cc2ccc(Cl)cc2)cs1`, with 17.2%; and `Cc1cc(Br)ccc1CNC(=O)C1(O)CCSCC1`, with 19.1%.
`COCC1CCN(c2cc(C3CN(C)CCO3)nc(C)n2)CC1` (centres undefined): the INHIBITION was found to be 23.9%.
Then `COc1cc2c(cc1CNC(=O)Cc1cc(C)on1)OC(C)C2` (centres undefined), with 47.4%; and `Cc1cccc(CN2CCCC3(CCN(c4cccnc4)C3=O)C2)n1` (centres undefined), with 29%.
In the case of `Cc1noc(C)c1CC(=O)N1CCCC(Cc2ccccn2)C1` (centres undefined) it was -0.6%.
For the compound `Cn1cc(NC(=O)CNC(=O)N2CCN(c3ccc(F)cc3)CC2)cn1`, the INHIBITION came out at 9.55%.
Then `COCCN1CCC(C)(c2cc(O)[nH]n2)CC1`, with 9.05%.
In the case of `CCn1nc(C)cc1C(=O)NCc1nc(C)no1` it was 17.5%; in that of `Cc1ccc(C(=O)NCCC2CN(c3cnn(C)c(=O)c3)CCO2)s1` (centres undefined), 24.7%.
In the case of `CC(C)CCNC(=O)c1ccc(Cl)c(NS(C)(=O)=O)c1` it was 54.4%.
Regarding `COC(=O)CN(C(=O)c1cccc(F)c1Cl)c1cccc(C)n1`, the INHIBITION amounted to 29.8%.
